From PubChem BioAssay (NCI)
This is part of a sample that, as a whole, favours compounds with a hit. Of some 79,000 tested, about 15% had one in any assay. No stated cut-off is given here; in the data, active means growth inhibition above about 70%; inactive means the rest.

Legend:
[1] = NCI Yeast Anticancer Drug Screen. Data for the rad50 strain (AID 155);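 further: 0% = growth of vehicle-only cultures of the same strain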; settings: S. cerevisiae rad50 strain growth inhibition, active compounds read high; at 50.0 µM unless noted
Outline: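 Relative growth inhibition (compound vs vehicle) was measured in yeast with a defined repair-gene alteration.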

[2] = NCI Yeast Anticancer Drug Screen. Data for the mec2-1 strain (AID 157); settings: S. cerevisiae mec2-1 strain, active compounds read high; at 50.0 µM unless noted
Outline: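 Growth inhibition is read against vehicle-treated controls after compound exposure of the mec2-1 yeast strain, which is defective in DNA damage repair or cell cycle control.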

[3] = NCI Yeast Anticancer Drug Screen. Data for the sgs1 mgt1 strain (AID 161);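 further: 0% = growth of cultures given vehicle only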; settings: S. cerevisiae sgs1 mgt1 strain, active compounds read high; at 50.0 µM unless noted
Outline: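 Compounds are added to genetically altered yeast, and growth is compared with cultures given vehicle alone to give percent inhibition.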

[4] = NCI Yeast Anticancer Drug Screen. Data for the cln2 rad14 strain (AID 165);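 further: 0% = growth equal to vehicle treated cultures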; settings: S. cerevisiae cln2 rad14 strain, active compounds read high; at 50.0 µM unless noted
Outline: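 Growth inhibition, relative to vehicle-treated controls, is the read-out. The test organism is a yeast strain with defined genetic alterations, cln2 rad14.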

[5] = NCI Yeast Anticancer Drug Screen. Data for the bub3 strain (AID 167); settings: S. cerevisiae bub3 mutant strain, active compounds read high; at 50.0 µM unless noted
Outline: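 Screening used yeast with an engineered genetic alteration affecting cell cycle control. Compound-exposed cultures were compared with vehicle cultures, and reduced growth was taken as inhibition.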

[6] = NCI Yeast Anticancer Drug Screen. Data for the mlh1 rad18 strain (AID 175); settings: S. cerevisiae mlh1 rad18 strain growth inhibition, active compounds read high; at 50.0 µM unless noted
Outline: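 Cells of a genetically altered yeast strain, deficient in DNA damage repair, were treated with compound. Their growth was then compared with that of vehicle-treated cultures to give inhibition.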

Measured: growth inhibition

CC[N+](C)(CC)CCNC(=O)C(c1ccccc1)c1ccccc1
inactive: [1] 45.6% | [2] -1.45% | [3] 21.1% | [4] 0.5% | [5] 6.65% | [6] 16.2%

CCN(CC)CCN(C(=O)C(C)(C)C)c1ccccc1N
inactive: [1] -30.8% | [2] -27.9% | [3] -17.1% | [4] -18.6% | [5] -19.1% | [6] -4%

CCCCC1(CC)COC(C)(CC)OC1 (stereo unspecified)
inactive: [1] 29.4% | [2] 15.7% | [3] 5.3% | [4] -26.6% | [5] -19.4% | [6] 17.5%

COc1cc([C@@H]2c3cc4c(cc3[C@H](OC3OC5COC(c6ccco6)OC5C(O)C3O)C3COC(=O)[C@@H]32)OCO4)cc(OC)c1OC (stereo partly specified)
inactive: [1] 7.25% | [2] 18.8% | [3] 7.6% | [4] 17.9% | [5] 0.2% | [6] -42%

CSc1ccc(Cl)cc1
inactive: [1] 6% | [2] -4.55% | [3] 1.7% | [4] 16.9% | [5] -1.2% | [6] 16.1%

Cc1cc(C)c(CC(C)C)c(C)c1
inactive: [1] 1.85% | [2] 6.25% | [3] 17.4% | [4] 31.4% | [5] 2.4% | [6] -2.45%

O=P(CSCCO)(c1ccccc1)c1ccccc1
inactive: [1] -23.6% | [2] -21.9% | [3] -13.4% | [4] -6.3% | [5] -11.9% | [6] -36.7%

O=C(O)C[N-]CC(=O)O.OO.[O]=[V]
inactive: [1] -16.9% | [2] 1.5% | [3] -1.7% | [4] -30.7% | [5] 3.75% | [6] 3.55%

NC(=S)N/N=C/c1ccc(N)cn1
inactive: [1] -4.2% | [2] 17% | [3] -0.5% | [4] 0.25% | [5] 8.15% | [6] -8.8%

CCOC(=O)NC(=O)c1cn(CCOCCOC(=O)NCCCCCCNC(=O)OCCOCCn2cc(C(=O)NC(=O)OCC)c(=O)[nH]c2=O)c(=O)[nH]c1=O
inactive: [1] 5.05% | [2] 24.2% | [3] 25.6% | [4] 20.1% | [5] -6.9% | [6] 29.6%

CCN(CC)C(=O)N(O)C1CCCCC1
inactive: [1] -35.4% | [2] 2.2% | [3] -14.9% | [4] 8.05% | [5] 4.75% | [6] -7.2%

O=C(/C=C/c1ccccc1)CSc1ncn[nH]1
inactive: [1] 10.1% | [2] 5.4% | [3] 8.7% | [4] 4.75% | [5] 19.4% | [6] -7.4%

c1ccc2nn(C3CCCO3)nc2c1 (stereo unspecified)
inactive: [1] 0.75% | [2] -16.5% | [3] -21.9% | [4] -29.4% | [5] 3.15% | [6] -43.5%

Cc1c(Cl)cccc1NC(=O)C(=O)c1c(O)c2ccc(O)cc2oc1=O
inactive: [1] 4.8% | [2] 1.25% | [3] -19.1% | [4] 3.45% | [5] -15.6% | [6] 5.35%

Nc1ccc(N)c2c(O)c3ccccc3c(O)c12
inactive: [1] 5.2% | [2] 11.8% | [3] 12.9% | [4] -1.8% | [5] 1.8% | [6] 22%

O=S1(=O)OCCOS(=O)(=O)C1Cc1nc2ccccc2[nH]1
inactive: [1] 3.25% | [2] 15.8% | [3] 1.25% | [4] 56.9% | [5] -0.05% | [6] 37.1%

O=C(O)/C=C/c1cccc(F)c1
inactive: [1] -16.6% | [2] -12.2% | [3] -4.9% | [4] -15.9% | [5] -17% | [6] 10.2%

CC(=O)OCC1OC(OC(C)=O)C(NC(=O)c2ccccc2)C(OC(C)=O)C1OC(C)=O (stereo unspecified)
inactive: [1] -2.1% | [2] -3.45% | [3] -3.5% | [4] -20.6% | [5] 17.4% | [6] -1.5%

NCCSS(=O)(=O)O
inactive: [1] 3.25% | [2] 4.45% | [3] -17.7% | [4] -41.5% | [5] 0.45% | [6] -24.9%

CC1CN=C(N(C(=O)Nc2ccccc2)C2CCCCC2)S1 (stereo unspecified)
inactive: [1] -43.1% | [2] -8.9% | [3] -60.1% | [4] 5.35% | [5] -4.3% | [6] -20%

CC1(C)CC[C@]2(C(=O)O)CC[C@]3(C)C(=CC[C@@H]4[C@@]5(C)CC[C@H](O)C(C)(C)[C@@H]5CC[C@]43C)[C@@H]2C1
inactive: [1] -3.7% | [2] 4.4% | [3] -7.5% | [4] 13.2% | [5] 0.1% | [6] -3.9%
